We go through 1 compound from PubChem BioAssay AID743291 (Broad Institute, 2014).

Potency and affinity values are given separately. Calls of active or inactive are those of the source.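 How the source made its calls: active means signal drop with fitted half-maximal dose at most twice the top valid dose, active in every repeat; inconclusive means repeats disagree, or flat partial inhibition, or poor fit; inactive means inactive in every repeat, including opposite effects.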

This assay deals with Caspase-3 (Homo sapiens) (UniProt P42574). The assay can be described thus: human caspase-3 protease activity blockade – biochemical, fluorescence, cherry-picked samples, selectivity assay for caspase-6 allosteric inhibitor project, dose response (AID 743291).
Caspase-3 (Homo sapiens), sequence (P42574 whole entry, looked up): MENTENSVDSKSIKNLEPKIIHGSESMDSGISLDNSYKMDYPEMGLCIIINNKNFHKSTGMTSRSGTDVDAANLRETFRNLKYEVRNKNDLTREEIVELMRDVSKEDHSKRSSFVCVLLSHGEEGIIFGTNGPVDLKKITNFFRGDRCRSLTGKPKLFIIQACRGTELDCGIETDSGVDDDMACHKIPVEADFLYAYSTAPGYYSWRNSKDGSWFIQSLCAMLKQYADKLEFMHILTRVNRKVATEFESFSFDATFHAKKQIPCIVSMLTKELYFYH

For the compound `CN1CCc2cc3c(c4c2C1Cc1ccccc1-4)OCO3` (stereo unspecified), the result was inactive.
